{
  "source": "PubChem BioAssay (NCATS)",
  "key": {"[1]": {"target": "Cytochrome P450 1A2 (Homo sapiens) (UniProt P05177)", "sequence (P05177 whole entry, looked up)": "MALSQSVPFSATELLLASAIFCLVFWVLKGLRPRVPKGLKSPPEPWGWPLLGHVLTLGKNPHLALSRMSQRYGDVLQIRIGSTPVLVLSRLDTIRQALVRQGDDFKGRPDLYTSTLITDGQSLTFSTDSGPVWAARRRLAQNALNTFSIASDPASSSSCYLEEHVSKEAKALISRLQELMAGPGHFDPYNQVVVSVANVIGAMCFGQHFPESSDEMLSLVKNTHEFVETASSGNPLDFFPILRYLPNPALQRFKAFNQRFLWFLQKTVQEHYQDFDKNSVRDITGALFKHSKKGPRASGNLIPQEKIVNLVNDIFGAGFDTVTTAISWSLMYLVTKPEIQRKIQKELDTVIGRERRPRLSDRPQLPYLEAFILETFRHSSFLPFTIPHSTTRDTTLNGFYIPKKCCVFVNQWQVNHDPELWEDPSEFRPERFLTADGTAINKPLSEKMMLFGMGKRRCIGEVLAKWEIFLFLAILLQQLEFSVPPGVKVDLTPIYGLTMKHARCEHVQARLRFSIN", "assay": "p450-cyp1a2 (AID 410); note: potency is the fitted concentration of half-maximal effect", "how_it_was_run": "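Luminescent readout of luciferin formed from Luciferin-ME by human CYP1A2; data normalized against complete inhibition by 57 uM furafylline. Enzyme 20nM, substrate 100uM at Km, 100mM KPO4 buffer, 60 min reaction at room temperature.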"}, "[2]": {"assay": "NFAT Signaling Pathway (AID 444; active = well fitted curve in either direction with a large enough effect, not every such curve was filed as active;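 note: carbachol stimulus at about its EC50 of 1 µM final; % is set by controls: 0 for no effect and ±100 for the full control effect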)", "conditions": "Jurkat NFAT-bla M1, carbachol, beta-lactamase ratio, 5 h; at 38 µM (top of the series) unless noted", "how_it_was_run": "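Jurkat cells carrying an NFAT-driven β-lactamase reporter and co-transfected muscarinic M1 receptor were treated with compound plus carbachol (1 uM final, an EC50 level) for 5 h at 37 °C. CCF4 loading followed for 1 h at RT; 460/530 nm ratio gave %activity.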"}, "[3]": {"target": "Glucocorticoid receptor (Homo sapiens) (UniProt P04150)", "sequence (P04150 whole entry, looked up, the tested form may be a part)": "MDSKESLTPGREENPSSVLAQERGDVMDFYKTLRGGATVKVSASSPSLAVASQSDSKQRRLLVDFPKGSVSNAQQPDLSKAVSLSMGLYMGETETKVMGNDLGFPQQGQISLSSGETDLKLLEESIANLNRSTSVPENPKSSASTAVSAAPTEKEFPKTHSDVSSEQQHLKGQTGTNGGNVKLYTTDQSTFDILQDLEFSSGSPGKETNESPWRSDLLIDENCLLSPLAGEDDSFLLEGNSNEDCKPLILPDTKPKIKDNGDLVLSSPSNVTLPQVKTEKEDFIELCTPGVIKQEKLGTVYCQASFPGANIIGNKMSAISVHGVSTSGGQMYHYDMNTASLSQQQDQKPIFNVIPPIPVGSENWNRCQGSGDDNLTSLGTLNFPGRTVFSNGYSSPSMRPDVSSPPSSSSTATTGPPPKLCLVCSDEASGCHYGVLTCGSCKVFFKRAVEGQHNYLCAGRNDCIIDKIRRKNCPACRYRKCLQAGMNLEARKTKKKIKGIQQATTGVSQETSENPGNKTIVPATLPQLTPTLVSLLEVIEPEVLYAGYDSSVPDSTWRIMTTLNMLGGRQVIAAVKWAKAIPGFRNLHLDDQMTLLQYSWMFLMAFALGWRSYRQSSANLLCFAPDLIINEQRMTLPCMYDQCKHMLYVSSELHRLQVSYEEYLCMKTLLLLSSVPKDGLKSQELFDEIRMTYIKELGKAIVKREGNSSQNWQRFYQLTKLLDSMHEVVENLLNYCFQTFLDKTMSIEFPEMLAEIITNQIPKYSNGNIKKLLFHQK", "assay": "GR-GFP Redistribution (AID 450;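 active = compounds whose dose series gives a full or clear partial fitted curve of increased nuclear translocation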; note: potency is the fitted concentration of half-maximal effect)", "conditions": "U2OS GR-GFP nuclear translocation, laser cytometry, 2 h"}, "[4]": {"target": "Glucocorticoid receptor (Homo sapiens) (UniProt P04150)", "assay": "GR-EFC Redistribution (AID 451); note: potency is the fitted concentration of half-maximal effect", "conditions": "CHO-K1 GR-EFC translocation, beta-gal luminescence, 2 h", "how_it_was_run": "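CHO-K1 cells stably expressing nuclear-localized β-gal enzyme acceptor and GR fused C-terminally to the enzyme donor fragment; ligand-driven nuclear translocation restores β-gal by complementation. Compounds titrated up to 46 uM final, 2 h at 37 °C; luminescence read.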"}, "[5]": {"assay": "Stat Signaling Pathway (AID 446; active = well fitted curve in either direction with a large enough effect, not every such curve was filed as active;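 note: ME-180 cervical cancer cells given 40 pM IL-6 alongside compound; SIE-controlled beta-lactamase reporter measured as 460/530 nm FRET emission ratio; % is set by controls: 0 for no effect and ±100 for the full control effect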)", "conditions": "ME-180 SIE beta-lactamase reporter, IL-6 stimulated, 5 h", "how_it_was_run": "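ME-180 SIE-bla cells; overnight plating; cpd + IL-6 40 pM, 5 h, 37 C; LiveBLAzer 2.5 h RT; 460/530 nm emission ratio. Normalized to 300 pM IL-6 and 125 nM JAK inhibitor controls.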"}, "[6]": {"target": "Mitogen-activated protein kinase 10 (Mus musculus) (UniProt Q61831)", "assay": "JNK3 AlphaScreen Assay (AID 530; active = well fitted curve in either direction with a large enough effect, not every such curve was filed as active;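 note: signal reports phosphorylation of biotinylated GST-cJun 1-79 at Ser73 with 10 µM ATP; % is set by controls: 0 for no effect and ±100 for the full control effect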)", "how_it_was_run": "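Inhibitors reduce antibody binding to phosphorylated biotin-cJun, lowering AlphaScreen luminescence. Lysates from HepG2 cells pre-activated by IL-1beta plus TNF-alpha supplied JNK3; compounds were titrated.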"}, "[7]": {"conditions": "at 38 µM (top of the series) unless noted"}},
  "note": "Where “and” joins values, the source holds several entries; their conditions need not be identical. Equal entries are not always repeated. A number with no mark means an inactive call. Records with an inconclusive call do not appear. Calls of active or inactive are those of the source. Unless noted, calls come from the whole dose curve.",
  "data": [
    {"smiles": "O=[N+]([O-])c1cccc2c(Br)[nH]nc12", "values": [
      {"measurement": "Potency", "setting": "[1]", "value": "794 nM (active) and 126 nM (active)"},
      {"measurement": "activity change, negative = inhibition", "setting": "[2]", "value": -9.63, "unit": "%"},
      {"measurement": "Potency", "setting": "[3]", "value": "> 46", "unit": "µM"},
      {"measurement": "Potency", "setting": "[4]", "value": "> 46", "unit": "µM"}
    ]},
    {"smiles": "Cn1c(=O)[nH]c2ncn(C)c2c1=O", "values": [
      {"measurement": "Potency", "setting": "[1]", "value": "inactive"},
      {"measurement": "activity change, negative = inhibition", "setting": "[2]", "value": -1.89, "unit": "%"},
      {"measurement": "activity, negative = inhibition", "setting": "[5]; [7]", "value": 3.46, "unit": "%"},
      {"measurement": "Potency", "setting": "[3]", "value": "> 46", "unit": "µM"},
      {"measurement": "Potency", "setting": "[4]", "value": "> 46", "unit": "µM"},
      {"measurement": "outcome", "setting": "[6]", "value": "inactive"}
    ]},
    {"smiles": "Fc1ccc(CN(C2=NCCN2)c2c(Cl)cccc2Cl)cc1", "values": [
      {"measurement": "Potency", "setting": "[1]", "value": "inactive"},
      {"measurement": "activity, negative = inhibition", "setting": "[5]; [7]", "value": -4.64, "unit": "%"},
      {"measurement": "Potency", "setting": "[4]", "value": "> 46", "unit": "µM"},
      {"measurement": "outcome", "setting": "[6]", "value": "inactive"}
    ]},
    {"smiles": "COC(=O)[C@H](NC(=O)c1cc(-c2ccccc2)nc2ccccc12)c1ccccc1", "values": [
      {"measurement": "Potency", "setting": "[3]", "value": "> 46", "unit": "µM"},
      {"measurement": "Potency", "setting": "[4]", "value": "> 46", "unit": "µM"},
      {"measurement": "outcome", "setting": "[6]", "value": "inactive"}
    ]},
    {"smiles": "O=c1[nH]ccc2c(O)cccc12", "values": [
      {"measurement": "Potency", "setting": "[1]", "value": "15.8 µM (active)"},
      {"measurement": "activity, negative = inhibition", "setting": "[5]; [7]", "value": -2.82, "unit": "%"},
      {"measurement": "Potency", "setting": "[3]", "value": "> 46", "unit": "µM"},
      {"measurement": "Potency", "setting": "[4]", "value": "> 46", "unit": "µM"},
      {"measurement": "outcome", "setting": "[6]", "value": "inactive"}
    ]},
    {"smiles": "N[C@@H](CS(=O)O)C(=O)O", "values": [
      {"measurement": "Potency", "setting": "[1]", "value": "inactive"},
      {"measurement": "Potency", "setting": "[3]", "value": "> 46", "unit": "µM"},
      {"measurement": "Potency", "setting": "[4]", "value": "> 46", "unit": "µM"},
      {"measurement": "outcome", "setting": "[6]", "value": "inactive"}
    ]},
    {"smiles": "O=c1onc2n1-c1cc(Br)ccc1OC2", "values": [
      {"measurement": "Potency", "setting": "[1]", "value": "0.794 µM (active)"},
      {"measurement": "activity, negative = inhibition", "setting": "[5]; [7]", "value": -16.1, "unit": "%"},
      {"measurement": "Potency", "setting": "[4]", "value": "> 46", "unit": "µM"},
      {"measurement": "outcome", "setting": "[6]", "value": "inactive"}
    ]},
    {"smiles": "C=C1C(=O)O[C@@H]2[C@H]3O[C@]3(C)CCC=C(C)CC[C@@H]12", "values": [
      {"measurement": "Potency", "setting": "[1]", "value": "10 µM (active)"},
      {"measurement": "Potency", "setting": "[4]", "value": "> 46", "unit": "µM"},
      {"measurement": "outcome", "setting": "[6]", "value": "inactive"}
    ]},
    {"smiles": "Oc1cc(O)c2c(c1)O[C@H](c1ccc(O)c(O)c1)[C@@H](O)C2", "values": [
      {"measurement": "Potency", "setting": "[1]", "value": "inactive"},
      {"measurement": "Potency", "setting": "[3]", "value": "> 46", "unit": "µM"},
      {"measurement": "Potency", "setting": "[4]", "value": "> 46", "unit": "µM"},
      {"measurement": "outcome", "setting": "[6]", "value": "inactive"}
    ]},
    {"smiles": "CCCCOC(=O)NS(=O)(=O)c1sc(CC(C)C)cc1-c1ccc(Cn2c(CC)nc3c(C)cc(C)nc32)cc1", "values": [
      {"measurement": "Potency", "setting": "[1]", "value": "31.6 µM (active)"},
      {"measurement": "Potency", "setting": "[3]", "value": "> 46", "unit": "µM"},
      {"measurement": "Potency", "setting": "[4]", "value": "> 46", "unit": "µM"},
      {"measurement": "outcome", "setting": "[6]", "value": "inactive"}
    ]},
    {"smiles": "CN(C)S(=O)(=O)c1ccc2c(c1)/C(=C/c1cc3c([nH]1)CCCC3)C(=O)N2", "values": [
      {"measurement": "Potency", "setting": "[1]", "value": "0.316 µM (active)"},
      {"measurement": "activity, negative = inhibition", "setting": "[5]; [7]", "value": "-60.7% (active)"},
      {"measurement": "Potency", "setting": "[4]", "value": "> 46", "unit": "µM"},
      {"measurement": "outcome", "setting": "[6]", "value": "inactive"}
    ]},
    {"smiles": "COc1ccc(C(=O)NCc2cccnc2)cc1C(=O)NCc1cccnc1", "values": [
      {"measurement": "activity, negative = inhibition", "setting": "[5]; at 17.2 µM (top of the series)", "value": 2.24, "unit": "%"},
      {"measurement": "activity, negative = inhibition", "setting": "[5]; at 38 µM (top of the series)", "value": -27.6, "unit": "%"},
      {"measurement": "Potency", "setting": "[3]", "value": "> 46 µM and > 20.6 µM"},
      {"measurement": "Potency", "setting": "[4]", "value": "> 46 µM and > 20.6 µM"},
      {"measurement": "outcome", "setting": "[6]", "value": "inactive"}
    ]},
    {"smiles": "COc1cc2c(CCNC(C)=O)c[nH]c2cc1O", "values": [
      {"measurement": "Potency", "setting": "[1]", "value": "31.6 µM (active)"},
      {"measurement": "Potency", "setting": "[4]", "value": "> 46", "unit": "µM"},
      {"measurement": "outcome", "setting": "[6]", "value": "inactive"}
    ]},
    {"smiles": "NCCNS(=O)(=O)c1cccc2c(Cl)cccc12", "values": [
      {"measurement": "Potency", "setting": "[4]", "value": "> 46", "unit": "µM"},
      {"measurement": "outcome", "setting": "[6]", "value": "inactive"}
    ]},
    {"smiles": "CC[C@@H]1Cc2cc(O)ccc2C2=C1c1ccc(O)cc1C[C@H]2CC", "values": [
      {"measurement": "Potency", "setting": "[3]", "value": "> 46", "unit": "µM"},
      {"measurement": "Potency", "setting": "[4]", "value": "> 46", "unit": "µM"},
      {"measurement": "outcome", "setting": "[6]", "value": "inactive"}
    ]},
    {"smiles": "NC[C@@H]1O[C@H](c2ccccc2)Cc2c1ccc(O)c2O", "values": [
      {"measurement": "Potency", "setting": "[4]", "value": "> 46", "unit": "µM"},
      {"measurement": "outcome", "setting": "[6]", "value": "inactive"}
    ]},
    {"smiles": "CCCn1c(=O)c(C)cn2nc(N)nc12", "values": [
      {"measurement": "Potency", "setting": "[3]", "value": "> 46", "unit": "µM"},
      {"measurement": "Potency", "setting": "[4]", "value": "> 46", "unit": "µM"},
      {"measurement": "outcome", "setting": "[6]", "value": "inactive"}
    ]},
    {"smiles": "COc1ccc2c(c1)c(CC(=O)O)c(C)n2Cc1ccc(Cl)cc1", "values": [
      {"measurement": "Potency", "setting": "[1]", "value": "31.6 µM (active)"},
      {"measurement": "Potency", "setting": "[3]", "value": "> 46", "unit": "µM"},
      {"measurement": "Potency", "setting": "[4]", "value": "> 46", "unit": "µM"}
    ]},
    {"smiles": "CCN(c1nc(N)c(C(=O)N=C(N)N)nc1Cl)C(C)C", "values": [
      {"measurement": "Potency", "setting": "[1]", "value": "2 µM (active)"},
      {"measurement": "activity, negative = inhibition", "setting": "[5]; [7]", "value": -24.1, "unit": "%"},
      {"measurement": "Potency", "setting": "[4]", "value": "> 46", "unit": "µM"},
      {"measurement": "outcome", "setting": "[6]", "value": "inactive"}
    ]},
    {"smiles": "CCCC(=O)NCCc1c2n(c3ccc(OC)cc13)CCCc1ccccc1-2", "values": [
      {"measurement": "activity change, negative = inhibition", "setting": "[2]", "value": -6.48, "unit": "%"},
      {"measurement": "Potency", "setting": "[3]", "value": "> 46", "unit": "µM"},
      {"measurement": "Potency", "setting": "[4]", "value": "> 46", "unit": "µM"},
      {"measurement": "outcome", "setting": "[6]", "value": "inactive"}
    ]},
    {"smiles": "C/C(=C\\c1ccc(C(=O)O)cc1)c1ccc2c(c1)C(C)(C)CCC2(C)C", "values": [
      {"measurement": "Potency", "setting": "[1]", "value": "inactive"},
      {"measurement": "Potency", "setting": "[3]", "value": "> 46", "unit": "µM"},
      {"measurement": "Potency", "setting": "[4]", "value": "> 46", "unit": "µM"},
      {"measurement": "outcome", "setting": "[6]", "value": "inactive"}
    ]},
    {"smiles": "CC1CCN(CC[C@H]2CCCN2S(=O)(=O)c2cccc(O)c2)CC1", "values": [
      {"measurement": "Potency", "setting": "[3]", "value": "> 46", "unit": "µM"},
      {"measurement": "Potency", "setting": "[4]", "value": "> 46", "unit": "µM"},
      {"measurement": "outcome", "setting": "[6]", "value": "inactive"}
    ]}
  ]
}
